Experimental data: the supplement of paper PMC8726507
Values without a mark were called inactive.

Tested on: Plasmodium falciparum NF54-HGL (transmission to Anopheles stephensi)
Assay: percentage of barcode signal found in uninfected mosquitoes (transmission-blocking activity); higher = stronger blocking of transmission to mosquito, active = 80 or more
Conditions: 10 µM; gametocyte preincubation time 24 h; readout time post-feed 8 days
Experimental: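 The mixture was fed to Anopheles stephensi in 96-well plates as blood meals tagged with DNA-barcoded Asaia bacteria. Eight days later, mosquitoes were classed infected or uninfected by luminescence (mean + 5 SD of unfed controls). Barcodes were quantified by Luminex MagPlex-TAG in the pooled uninfected and infected Asaia cultures, background-corrected, and the score is % of barcode signal in uninfected mosquitoes = 100*Iu/(Iu+Ii).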

Compound | percentage of barcode signal found in uninfected mosquitoes
CCN(CC)CCCCCCNc1cc(OC)cc2c(C)ccnc12 | 55.8%
CCCn1c(CNc2ccccc2O)nc2ccccc21 | 34.7%
CC(=O)NC[C@@H]1CN(c2ccc(N3CCOCC3)c(F)c2)C(=O)O1 | 4.01%
Cc1cc(C)n2nc(C(=O)Nc3cc(C(F)(F)F)ccc3N3CCOCC3)nc2n1 | 29.6%
Cc1cc2ccccc2n1CC(=O)N1CC(C(=O)N2CCCCC2)Oc2ccccc21 (stereo not drawn) | 34.8%
CC[C@H](CO)NCCN[C@H](CC)CO | 24.2%
COc1cccc2c(C)nc(N=C(N)N)nc12 | 24.9%
O=C(Nc1nnc(-c2ccc(Cl)cc2)o1)c1cccc(C(F)(F)F)c1 | -0.664%
C[C@]1(O)C[C@@H](c2nc(-c3ccc4ccc(-c5ccccc5)nc4c3)c3c(N)nccn32)C1 | 80.6% (active)
N#Cc1nc(-c2ccccc2)oc1S(=O)(=O)c1ccc(Cl)cc1 | 72.7%
Cc1cc(C(=O)Nc2cnn(Cc3ccc(Cl)cc3Cl)c2)no1 | 42.7%
N=C(N)c1ccc(-c2cc(-c3ccccc3)on2)cc1 | 33.2%
COc1ccc(C2=NN(C3CCCCCC3)C(=O)[C@@H]3CC=CC[C@H]23)cc1OCCCCOc1ccc(-c2nn[nH]n2)cc1 | 63.6%
c1ccc(-c2cc(N3CCCCC3)c3ccccc3n2)nc1 | 53.1%
CCCNC(=O)N1CCC2(CC1)CC(=O)c1cc(C)ccc1O2 | 11.9%
O=C(c1ccc(NCCO)cc1)C1C[C@H]1c1ccc(Cl)cc1 (stereo partly drawn) | 39.6%
Cc1ccc2[nH]c3c(NCCN(C)C)ncnc3c2c1 | 40.6%
CCc1cc(=O)n(C)c(SC(C)C(=O)Nc2ccc(F)cc2)n1 (stereo not drawn) | 48.5%
O=C(NCc1nnc2n1CCCCC2)c1ccc(-c2ccc(F)cc2)o1 | -11%

Same assay, conditions: 20 µM; gametocyte preincubation time 24 h; readout time post-feed 8 days

Compound | percentage of barcode signal found in uninfected mosquitoes
O=C(c1ccc(F)cc1)N(CCNc1ccccc1)c1ccccc1 | 7.39%
C[C@H](C(N)=O)N1CCCC[C@H]1c1ccc(OCc2cccc(F)c2)cc1 | 25%
Cc1ccc(-c2cc(C(=O)Nc3cccnc3)c3cc(Br)ccc3n2)cc1 | 42.5%
NC(=O)c1cc(Br)ccc1OCCOc1ccccc1 | 0.0693%
CN1CCCN(C(c2ccccc2)c2ccc(Cl)cc2)CC1 (stereo not drawn) | 25.1%
COc1cccc(-c2nc3c(N4CCCC4)cccc3n2CC2CCCN2)n1 (stereo not drawn) | 68%
CC(C)NCC(=O)Nc1cccc(C(=O)Nc2cccc(C(F)(F)F)c2)c1 | 54%
NC(CC(=O)c1ccc(Cl)cc1Cl)C(Cl)(Cl)Cl (stereo not drawn) | 86.9% (active)
FC(F)(F)c1cccc(-c2nc3c(NCc4ccncc4)nccc3[nH]2)c1 | 2.48%
O=C(NCc1cc(Cl)cc(Cl)c1)c1c(C(F)(F)F)nc2ccccn12 | 20%
CN1CCC(NCc2cccc(-c3ccc(S(=O)(=O)NCc4ccccc4)cc3)c2)CC1 | 98.6% (active)
O=C1[C@@H](Oc2ccccc2)[C@@H](c2ccc(Cl)cc2)N1CCn1cnc2c(NCc3ccccc3)ncnc21 | 1.2%
COc1ccc(Oc2ccc([C@@H](C)N(C)c3ncc4c(N)nc(N)nc4n3)cc2)cc1 | 72.1%
CCN(CC)CCCN1CCN(C(=O)c2cccc(-c3noc(C(F)(F)F)n3)c2)CC1 | 64.3%
Cc1nn(C)cc1C(C)Nc1nncc(-c2ccc(C(F)(F)F)cc2)n1 (stereo not drawn) | 89.3% (active)
Clc1ccc(Cl)c(CO[C@H]2CCCC[C@@H]2n2ccnc2)c1 | 19.9%
O=[N+]([O-])c1cn2c(n1)OC[C@@H](OCc1ccc(OC(F)(F)F)cc1)C2 | 17%
COc1cc(C(F)(F)F)nc2ccc(C)c(N)c12 | -0.0386%
Cc1ccc(S(=O)(=O)Nc2ccc(CN3CCN(C(=O)c4cccc(C#N)c4)CC3)cc2)cc1 | 0.0235%
